# In PubChem BioAssay AID624405 (Broad Institute, 2012):
# Out of some 1,900 compounds screened, about 250 (13%) were called active. Inconclusive results (about 4%) are left out.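 Rule for the calls: active = fitted curve reaches 40% rescue activity at or below the top valid dose, in every test run; inconclusive = test runs disagree, some active and some inactive; inactive = every run misses the threshold or moves the wrong way.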 A selection follows. Results with a measured potency or affinity are listed apart.
# Experiment: suppressors of statin myotoxicity in myotubes, dose response, cell-based, C2C12 myotubes, ATP luminescence, cherry pick (AID 624405);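 note: myotubes are challenged with simvastatin at 10 µM to lower ATP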
# Settings: C2C12 myotubes + simvastatin, 48 h, scaled: DMSO wells 0, geranylgeraniol wells 100; series mostly up to 19.5 µM; rescue activity (ATP increase): at the top concentration
row,SMILES,rescue activity (ATP increase)
1,CC(C)COc1nc2ccccc2c(=O)n1OCC(=O)O,-5.81% (inactive)
2,CC(C)C#Cc1ccc2c(c1)O[C@@H](CN(C)C(=O)C1CCC1)[C@@H](C)CN([C@@H](C)CO)S2(=O)=O,10.8% (inactive)
3,NNC(=O)c1nn(-c2ccc(Cl)cc2)cc1O,25.5% (inactive)
4,COc1ccc(-n2cnc3cc(NCc4cccs4)ccc32)cc1,-27.2% (inactive)
5,C[C@H](CO)N1C[C@H](C)[C@@H](CN(C)Cc2ccc(Cl)c(Cl)c2)Oc2ccc(NC(=O)CCC(F)(F)F)cc2CC1=O,20.8% (inactive)
6,O=S(=O)(NCC1CCN(S(=O)(=O)c2ccccc2)CC1)c1ccccc1,-17.4% (inactive)
7,Cc1ccc(S(=O)(=O)n2nc(-c3ccco3)nc2SCc2ccccc2)cc1,-2.62% (inactive)
8,CCOC(=O)[C@H]1[C@H]2COc3ccc(Cl)cc3[C@@H]2N2C(=O)c3ccccc3NC(=O)[C@@]12C,-1.05% (inactive)
9,Cc1nc2ccc(S(=O)(=O)NCC(=O)N3CCCC(C)C3)cc2s1 (stereo unspecified),-5.12% (inactive)
10,O=C(CNS(=O)(=O)c1ccc(Br)s1)N1CCN(c2ncccn2)CC1,16.1% (inactive)
11,C[C@H]1CN([C@@H](C)CO)C(=O)Cc2cc(NC(=O)CCC(F)(F)F)ccc2O[C@@H]1CN(C)Cc1ccc(Oc2ccccc2)cc1,14.4% (inactive)
12,COc1ccc(CNC(=O)CCOc2ccc(C(C)(C)C)cc2)cc1,1.89% (inactive)
13,COc1ccc(CCNC(=O)c2ccc(N3CCCC3=O)cc2)cc1,-3.21% (inactive)
14,Cc1ccc(Cl)cc1NC(=O)COC(=O)CC1CC2CCC1C2 (stereo unspecified),15.8% (inactive)
15,COc1cccc(S(=O)(=O)N(C)C[C@H]2OCc3ccccc3-c3c(n(C)c4ccccc34)C(=O)N([C@H](C)CO)C[C@H]2C)c1,-1.38% (inactive)
16,COc1ccc(CN(C)C[C@@H]2Oc3ccc(NS(=O)(=O)c4ccccc4)cc3CC(=O)N([C@H](C)CO)C[C@H]2C)cc1,23.7% [at 21 µM] (inactive)
17,CCOC(=O)N1CCN(c2ccccc2O)CC1,30.5% (inactive)
18,CCOC(=O)N1CCN(C2CC(=O)N(c3ccc(Oc4ccccc4)cc3)C2=O)CC1 (stereo unspecified),-10.9% (inactive)
19,C[C@@H]1CN([C@H](C)CO)C(=O)c2cc(NS(C)(=O)=O)ccc2O[C@@H](C)CCCCO[C@@H]1CN(C)Cc1ccc(Cl)c(Cl)c1,9.34% (inactive)
20,COc1ccc(C(=O)N2C[C@H]3[C@@H](c4ccccc42)[C@@H](CO)N3Cc2ccccc2)cc1,-1.57% (inactive)
21,CCN(CC)c1nc(C#N)cc(-c2ccc(OC)cc2)n1,-121% (inactive)
22,C[C@H](CO)N1C[C@H](C)[C@@H](CN(C)C(=O)Nc2ccccc2)Oc2ncc(C#CC3CCCC3)cc2C1=O,10.3% (inactive)
23,C[C@H](CO)N1C[C@H](C)[C@@H](CN(C)C(=O)Nc2cccc3ccccc23)OCCCC[C@H](C)Oc2ccc(NC(=O)Nc3ccc4c(c3)OCO4)cc2C1=O,-8.78% (inactive)

row,SMILES,rescue activity (ATP increase)
1,Cc1ccc(S(=O)(=O)Nc2ccc3c(c2)C(=O)N([C@H](C)CO)C[C@@H](C)[C@H](CN(C)Cc2ccc(Cl)c(Cl)c2)O3)cc1,28.3% [at 21 µM] (inactive)
2,CCOC(=O)C1=C(C)Nc2ccccc2N=C1NC(=O)c1cccc(S(=O)(=O)N(C)C)c1,-13.1% (inactive)
3,COc1ccc(C(=O)N2C[C@@H]3[C@H](c4ccccc42)[C@H](CO)N3Cc2ccccc2)cc1,4.22% (inactive)
4,COC(=O)C1(C(=O)OC)NOC2C(=O)N(c3ccc(Cl)cc3Cl)C(=O)C21 (stereo unspecified),10% (inactive)
5,C[C@@H](NC(=O)C[C@@H]1CC[C@@H]2[C@H](COC[C@H](O)CN2Cc2ccc(C(F)(F)F)cc2)O1)c1ccccc1,32% (inactive)
6,COc1ccc(S(=O)(=O)Nc2ccc3c(c2)C(=O)N([C@H](C)CO)C[C@H](C)[C@H](CN(C)S(=O)(=O)c2ccc(F)cc2)OCCCC[C@H](C)O3)cc1,9.35% (inactive)
7,CCC(C)(CCNC(=O)Cc1ccccc1)c1ccccc1OC (stereo unspecified),7.25% (inactive)
8,C[C@H](CO)N1C[C@H](C)[C@@H](CN(C)Cc2ccc(-c3ccccc3)cc2)Oc2ccc(NC(=O)Cc3ccccc3)cc2CC1=O,28.4% (inactive)
9,C[C@H](CO)N1C[C@H](C)[C@@H](CN(C)Cc2ccc(-c3ccccc3)cc2)Oc2ccc(NC(=O)CCCCCC(=O)Nc3ccccc3N)cc2CC1=O,32% (inactive)
10,C[C@H]1CN([C@@H](C)CO)C(=O)Cc2cc(NC(=O)CCCCCC(=O)Nc3ccccc3N)ccc2O[C@@H]1CN(C)Cc1ccc(-c2ccccc2)cc1,24.2% (inactive)
11,Cc1noc(C)c1S(=O)(=O)Nc1ccc2c(c1)C(=O)N([C@@H](C)CO)C[C@@H](C)[C@@H](CN(C)S(=O)(=O)c1ccc(Cl)cc1)OCCCC[C@H](C)O2,-4.86% (inactive)
12,c1ccc2c(c1)CNC1(CCCCC1)C2,-4.96% (inactive)
13,COc1ccc(S(=O)(=O)Nc2ccc3c(c2)C(=O)N([C@@H](C)CO)C[C@@H](C)[C@@H](CN(C)C(=O)Nc2cccc4ccccc24)OCCCC[C@H](C)O3)cc1,10.9% (inactive)
14,C[C@@H]1CN([C@H](C)CO)C(=O)Cc2cc(NC(=O)Nc3cccc4ccccc34)ccc2O[C@H]1CN(C)CC1CCCCC1,15.5% (inactive)
15,COc1ccc(S(=O)(=O)Nc2cccc3c2O[C@@H](CN(C)Cc2ccc(Oc4ccccc4)cc2)[C@@H](C)CN([C@@H](C)CO)C3=O)cc1,15.9% (inactive)
16,C[C@H]1CCCCO[C@H](CN(C)C(=O)C2CCCCC2)[C@@H](C)CN([C@@H](C)CO)C(=O)c2cc(NC(=O)NC3CCCCC3)ccc2O1,17.2% [at 21 µM] (inactive)
17,C[C@H]1CCCCO[C@@H](CN(C)S(=O)(=O)c2ccc(Cl)cc2)[C@@H](C)CN([C@@H](C)CO)C(=O)c2cc(NS(C)(=O)=O)ccc2O1,-7.17% (inactive)
18,C[C@@H]1CN([C@@H](C)CO)C(=O)c2cc(NC(=O)Nc3ccc(C(F)(F)F)cc3)ccc2O[C@H]1CN(C)Cc1ccc(C(=O)Nc2ccccc2N)cc1,10.1% (inactive)
19,C[C@H](CO)N1C[C@H](C)[C@@H](CN(C)Cc2ccc(C(=O)Nc3ccccc3N)cc2)Oc2ccc(NC(=O)Nc3ccc(C(F)(F)F)cc3)cc2C1=O,2.2% [at 18 µM] (inactive)
20,C[C@@H]1CN([C@H](C)CO)C(=O)Cc2cc(N(C)C)ccc2O[C@H]1CN(C)Cc1ccc(C(=O)Nc2ccccc2N)cc1,19.2% (inactive)
21,C[C@@H]1CN([C@H](C)CO)C(=O)c2cc(NC(=O)Nc3ccc(C(F)(F)F)cc3)ccc2O[C@@H]1CN(C)Cc1ccc(C(=O)Nc2ccccc2N)cc1,29% [at 21 µM] (inactive)
22,CC1=CCn2c(=O)c3ccccc3c(=O)n2C1,38.7% (inactive)
23,CCOC(=O)c1cc2ccc(OC)c(OC)c2c(=O)s1,-8.38% (inactive)
